Over roughly 16,000 sequences, “rpm ratio (pull-down/input)” has its median near 0.5; the highest 2% begin near 5.5. The list comes from a sample in which the highest values are over-represented; it also holds similar and randomly drawn sequences.
Target: T1, MBP-FoxP3dN (Mus musculus, UniProt Q99JB6 188-423)
T1 sequence: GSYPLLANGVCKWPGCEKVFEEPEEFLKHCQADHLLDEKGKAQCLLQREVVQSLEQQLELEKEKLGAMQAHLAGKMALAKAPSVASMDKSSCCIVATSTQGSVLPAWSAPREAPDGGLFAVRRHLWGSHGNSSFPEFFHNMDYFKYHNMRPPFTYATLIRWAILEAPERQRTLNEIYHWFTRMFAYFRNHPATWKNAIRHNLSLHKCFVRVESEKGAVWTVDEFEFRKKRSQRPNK
Experiment: PD-seq (MBP pull-down with sequencing); 20 mM Tris-HCl pH 7.5, 100 mM NaCl, 1.5 mM MgCl2, 0.4 uM protein, 0.1 uM dsDNA library, 30 min, room temperature, amylose pull-down; high values mean tight binding
Details: protein: recombinant; tags: His6-MBP; chain copies: 2; dsDNA, one strand shown
Method in brief: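 Binding is the reads-per-million enrichment of pull-down relative to input, pooled across replicates. For this, 0.4 µM His6-MBP-tagged mouse FoxP3 or FoxP1 fragment lacking the N-terminus, made in E. coli, was incubated with 0.1 µM Klenow-filled double-stranded degenerate DNA library for 30 min at room temperature in Tris pH 7.5 buffer with NaCl and MgCl2. Complexes bound to amylose resin were washed three times before proteinase K released the DNA for PCR barcoding and Illumina sequencing.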

Going from “GATGATTGTTCTCCCAGCTGATGAATTTGTAGTATCGAGTAAACAAATTTTCCTAATCTTTCTGTTCAAGCGCCATCTAC” to “GATGATTGTTCTCCCAGCTGATGAATTGTTTGTATCGAGTAAACAAATTTTCCTAATCTTTCTGTTCAAGCGCCATCTAC”, the binding signal rises from 5.7 RPM ratio (pull-down/input) to 7.73 RPM ratio (pull-down/input).

Going from “GATGATTGTTCTCCCAGCTGATGAATTTGCTGTATCGAGTAAACAAATTTTCCTAATCTTTCTGTTCAAGCGCCATCTAC” to “GATGATTGTTCTCCCAGCTGATGAATTCTAGCTGTCGAGTAAACAAATTTTCCTAATCTTTCTGTTCAAGCGCCATCTAC”, the binding signal falls from 4.72 RPM ratio (pull-down/input) to 0.392 RPM ratio (pull-down/input).

First: GATGATTGTTCTCCCAGCTGATGAATTCGTTAGTTCGAGTAAACAAATTTTCCTAATCTTTCTGTTCAAGCGCCATCTAC
Second: GATGATTGTTCTCCCAGCTGATGAATTTTACTCATCGAGTAAACAAATTTTCCTAATCTTTCTGTTCAAGCGCCATCTAC
The binding signal of the first is higher: 2.91 RPM ratio (pull-down/input) for the first, 0.402 RPM ratio (pull-down/input) for the second.

Going from “GATGATTGTTCTCCCAGCTGATGAATTTCAAGTTTCGAGTAAACAAATTTTCCTAATCTTTCTGTTCAAGCGCCATCTAC” to “GATGATTGTTCTCCCAGCTGATGAATTTATACGTTCGAGTAAACAAATTTTCCTAATCTTTCTGTTCAAGCGCCATCTAC”, the binding signal rises from 0.283 RPM ratio (pull-down/input) to 0.886 RPM ratio (pull-down/input).

Compared with “GATGATTGTTCTCCCAGCTGATGAATTTCCACGTTCGAGTAAACAAATTTTCCTAATCTTTCTGTTCAAGCGCCATCTAC”, “GATGATTGTTCTCCCAGCTGATGAATTTGATGTATCGAGTAAACAAATTTTCCTAATCTTTCTGTTCAAGCGCCATCTAC” is higher in binding signal: 0.311 RPM ratio (pull-down/input) for the first, 4.63 RPM ratio (pull-down/input) for the second.

First: GATGATTGTTCTCCCAGCTGATGAATTGTATCTTTCGAGTAAACAAATTTTCCTAATCTTTCTGTTCAAGCGCCATCTAC
Second: GATGATTGTTCTCCCAGCTGATGAATTTCTATACTCGAGTAAACAAATTTTCCTAATCTTTCTGTTCAAGCGCCATCTAC
The binding signal of the first is higher: 1.68 RPM ratio (pull-down/input) for the first, 0.435 RPM ratio (pull-down/input) for the second.

Compared with “GATGATTGTTCTCCCAGCTGATGAATTTGTATCTTCGAGTAAACAAATTTTCCTAATCTTTCTGTTCAAGCGCCATCTAC”, “GATGATTGTTCTCCCAGCTGATGAATTGTAATGCTCGAGTAAACAAATTTTCCTAATCTTTCTGTTCAAGCGCCATCTAC” is lower in binding signal: 5.56 RPM ratio (pull-down/input) for the first, 1.07 RPM ratio (pull-down/input) for the second.

Going from “GATGATTGTTCTCCCAGCTGATGAATTTGTTGTATCGAGTAAACAAATTTTCCTAATCTTTCTGTTCAAGCGCCATCTAC” to “GATGATTGTTCTCCCAGCTGATGAATTGTAATACTCGAGTAAACAAATTTTCCTAATCTTTCTGTTCAAGCGCCATCTAC”, the binding signal falls from 7.55 RPM ratio (pull-down/input) to 0.756 RPM ratio (pull-down/input).

First: GATGATTGTTCTCCCAGCTGATGAATTTCTATGCTCGAGTAAACAAATTTTCCTAATCTTTCTGTTCAAGCGCCATCTAC
Second: GATGATTGTTCTCCCAGCTGATGAATTTGTATACTCGAGTAAACAAATTTTCCTAATCTTTCTGTTCAAGCGCCATCTAC
The binding signal of the first is lower: 0.385 RPM ratio (pull-down/input) for the first, 7.1 RPM ratio (pull-down/input) for the second.

First: GATGATTGTTCTCCCAGCTGATGAATTTGTATCATCGAGTAAACAAATTTTCCTAATCTTTCTGTTCAAGCGCCATCTAC
Second: GATGATTGTTCTCCCAGCTGATGAATTGTATCCTTCGAGTAAACAAATTTTCCTAATCTTTCTGTTCAAGCGCCATCTAC
The binding signal of the first is higher: 5.48 RPM ratio (pull-down/input) for the first, 1.61 RPM ratio (pull-down/input) for the second.

First: GATGATTGTTCTCCCAGCTGATGAATTTGTATGCTCGAGTAAACAAATTTTCCTAATCTTTCTGTTCAAGCGCCATCTAC
Second: GATGATTGTTCTCCCAGCTGATGAATTCGTTTCCTCGAGTAAACAAATTTTCCTAATCTTTCTGTTCAAGCGCCATCTAC
The binding signal of the first is higher: 6.51 RPM ratio (pull-down/input) for the first, 1.76 RPM ratio (pull-down/input) for the second.

First: GATGATTGTTCTCCCAGCTGATGAATTGTGGAAGTCGAGTAAACAAATTTTCCTAATCTTTCTGTTCAAGCGCCATCTAC
Second: GATGATTGTTCTCCCAGCTGATGAATTTAGCGGATCGAGTAAACAAATTTTCCTAATCTTTCTGTTCAAGCGCCATCTAC
The binding signal of the first is lower: 0.274 RPM ratio (pull-down/input) for the first, 0.292 RPM ratio (pull-down/input) for the second.

First: GATGATTGTTCTCCCAGCTGATGAATTGACTCCCTCGAGTAAACAAATTTTCCTAATCTTTCTGTTCAAGCGCCATCTAC
Second: GATGATTGTTCTCCCAGCTGATGAATTAGTTTGCTCGAGTAAACAAATTTTCCTAATCTTTCTGTTCAAGCGCCATCTAC
The binding signal of the first is lower: 0.386 RPM ratio (pull-down/input) for the first, 5.59 RPM ratio (pull-down/input) for the second.

Going from “GATGATTGTTCTCCCAGCTGATGAATTTATTTGCTCGAGTAAACAAATTTTCCTAATCTTTCTGTTCAAGCGCCATCTAC” to “GATGATTGTTCTCCCAGCTGATGAATTAGTTTTCTCGAGTAAACAAATTTTCCTAATCTTTCTGTTCAAGCGCCATCTAC”, the binding signal falls from 6.11 RPM ratio (pull-down/input) to 4.62 RPM ratio (pull-down/input).

First: GATGATTGTTCTCCCAGCTGATGAATTTAGTTGCTCGAGTAAACAAATTTTCCTAATCTTTCTGTTCAAGCGCCATCTAC
Second: GATGATTGTTCTCCCAGCTGATGAATTTTTTTGCTCGAGTAAACAAATTTTCCTAATCTTTCTGTTCAAGCGCCATCTAC
The binding signal of the first is higher: 2.92 RPM ratio (pull-down/input) for the first, 0.366 RPM ratio (pull-down/input) for the second.

First: GATGATTGTTCTCCCAGCTGATGAATTTGTTTGCTCGAGTAAACAAATTTTCCTAATCTTTCTGTTCAAGCGCCATCTAC
Second: GATGATTGTTCTCCCAGCTGATGAATTTCTTTGCTCGAGTAAACAAATTTTCCTAATCTTTCTGTTCAAGCGCCATCTAC
The binding signal of the first is higher: 7.54 RPM ratio (pull-down/input) for the first, 1.5 RPM ratio (pull-down/input) for the second.

Going from “GATGATTGTTCTCCCAGCTGATGAATTATTTTGCTCGAGTAAACAAATTTTCCTAATCTTTCTGTTCAAGCGCCATCTAC” to “GATGATTGTTCTCCCAGCTGATGAATTTGATTGCTCGAGTAAACAAATTTTCCTAATCTTTCTGTTCAAGCGCCATCTAC”, the binding signal rises from 0.946 RPM ratio (pull-down/input) to 5.45 RPM ratio (pull-down/input).

Going from “GATGATTGTTCTCCCAGCTGATGAATTTTGTTGCTCGAGTAAACAAATTTTCCTAATCTTTCTGTTCAAGCGCCATCTAC” to “GATGATTGTTCTCCCAGCTGATGAATTTTATTGCTCGAGTAAACAAATTTTCCTAATCTTTCTGTTCAAGCGCCATCTAC”, the binding signal falls from 5.63 RPM ratio (pull-down/input) to 2.06 RPM ratio (pull-down/input).

“GATGATTGTTCTCCCAGCTGATGAATTGTTTTGCTCGAGTAAACAAATTTTCCTAATCTTTCTGTTCAAGCGCCATCTAC” was tested, and the binding signal was 3.65 RPM ratio (pull-down/input).
